Test results as given in PubChem BioAssay.
The source made the active and inactive calls.

Legend:
[1] = system: Plasmodium falciparum Sir2 (PF13_0152, Sir2A); test: pfSir2 binders on small-molecule microarrays, primary screen, biochemical, small-molecule microarray, 635 nm fluorescence (AID 1098); settings: small-molecule microarray binding, fluorescence 635 nm; higher = more signal;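 further: score merges spot fluorescence intensity with its signal-to-noise ratio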
[2] = small-molecule microarray binders of probe aDKK1, primary screen, biochemical, biotinylated probe, 635/667 nm fluorescence (AID 1099); settings: higher = more signal;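 further: score merges 667nm spot fluorescence with signal to noise across triplicate slides; reference of the scale not given here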
[3] = small-molecule microarray binders of probe aCHRDL2, primary screen, biochemical, biotinylated probe, 635/667 nm fluorescence (AID 1100); settings: higher = more signal
[4] = splicing luciferase reporter signal modulators, primary screen, spliceosome inhibition project, cell-based, HEK293, splice +/- reporter (AID 1101); settings: luminescence, 24 h, higher = more signal, called active from +8 up or from −8 down;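 further: HEK293 cells carrying a splicing-competent luciferase reporter gene; test concentration not given here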
[5] = target: Fibroblast growth factor 10 (Homo sapiens) (UniProt O15520); test: FGF10 binders on small-molecule microarrays, primary screen, biochemical, small-molecule microarray, 635 nm fluorescence (AID 1102); settings: FGF10 binding, fluorescence 635 nm, higher = more signal
Fibroblast growth factor 10 (Homo sapiens), sequence (O15520 whole entry, looked up): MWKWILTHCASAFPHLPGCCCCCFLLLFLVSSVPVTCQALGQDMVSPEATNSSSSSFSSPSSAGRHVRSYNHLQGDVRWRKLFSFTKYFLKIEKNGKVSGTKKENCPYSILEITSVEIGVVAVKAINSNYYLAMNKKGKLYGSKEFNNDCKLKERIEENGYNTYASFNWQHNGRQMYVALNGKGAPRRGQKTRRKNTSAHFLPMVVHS

[6] = system: glycogen synthase kinase-3 (GSK3A per assay name; protocol says GSK3B); test: GSK3 binders on small-molecule microarrays, primary screen, biochemical, small-molecule microarray, 635 nm fluorescence, GSK3A (AID 1103); settings: small-molecule microarray binding, fluorescence 635 nm; higher = more signal; further: the record names both GSK3A and GSK3B
[7] = target: Epidermal growth factor receptor (Homo sapiens) (UniProt P00533); test: EGFR binders on small-molecule microarrays, primary screen, biochemical, small-molecule microarray, 635 nm fluorescence (AID 1104); settings: EGFR binding, higher = more signal;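 further: score merges 667 nm emission intensity with spot signal to noise over triplicate slides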
Epidermal growth factor receptor (Homo sapiens), sequence (P00533 whole entry, looked up): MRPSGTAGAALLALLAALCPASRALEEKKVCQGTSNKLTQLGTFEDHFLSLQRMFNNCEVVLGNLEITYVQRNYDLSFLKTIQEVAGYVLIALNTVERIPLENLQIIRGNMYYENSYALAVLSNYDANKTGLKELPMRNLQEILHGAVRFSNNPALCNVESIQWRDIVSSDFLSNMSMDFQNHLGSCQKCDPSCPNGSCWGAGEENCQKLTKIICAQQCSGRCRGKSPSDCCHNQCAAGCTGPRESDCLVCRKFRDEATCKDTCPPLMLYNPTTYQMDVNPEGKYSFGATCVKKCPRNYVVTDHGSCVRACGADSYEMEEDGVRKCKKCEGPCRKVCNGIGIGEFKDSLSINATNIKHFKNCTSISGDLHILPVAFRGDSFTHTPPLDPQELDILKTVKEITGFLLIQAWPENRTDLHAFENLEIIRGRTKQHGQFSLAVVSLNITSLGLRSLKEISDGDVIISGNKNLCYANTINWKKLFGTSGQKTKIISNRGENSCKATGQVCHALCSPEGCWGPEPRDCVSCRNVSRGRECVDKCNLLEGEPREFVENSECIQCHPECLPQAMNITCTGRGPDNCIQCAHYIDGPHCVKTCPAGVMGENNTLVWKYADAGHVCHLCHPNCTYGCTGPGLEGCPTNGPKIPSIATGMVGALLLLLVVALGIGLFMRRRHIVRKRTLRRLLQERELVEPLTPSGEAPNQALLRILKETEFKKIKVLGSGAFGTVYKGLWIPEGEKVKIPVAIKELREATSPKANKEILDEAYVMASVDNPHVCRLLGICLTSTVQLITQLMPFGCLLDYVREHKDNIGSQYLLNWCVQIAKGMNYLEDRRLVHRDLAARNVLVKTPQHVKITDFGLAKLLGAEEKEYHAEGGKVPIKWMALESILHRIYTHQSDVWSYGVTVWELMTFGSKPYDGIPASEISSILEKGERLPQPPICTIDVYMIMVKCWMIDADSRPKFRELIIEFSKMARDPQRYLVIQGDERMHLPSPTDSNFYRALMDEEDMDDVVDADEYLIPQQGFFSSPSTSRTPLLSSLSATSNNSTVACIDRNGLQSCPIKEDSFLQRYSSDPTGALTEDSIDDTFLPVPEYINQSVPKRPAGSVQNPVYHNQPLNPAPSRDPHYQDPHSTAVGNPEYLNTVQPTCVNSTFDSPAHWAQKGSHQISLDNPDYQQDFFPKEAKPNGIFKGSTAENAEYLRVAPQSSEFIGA

[8] = target: Follistatin-related protein 3 (Homo sapiens) (UniProt O95633); test: FSTL3 binders on small-molecule microarrays, primary screen, biochemical, small-molecule microarray, 635 nm fluorescence (AID 1105); settings: FSTL3 binding, higher = more signal;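 further: score merges emission near 667 nm and signal to noise per printed spot across three slides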
Follistatin-related protein 3 (Homo sapiens), sequence (O95633 whole entry, looked up): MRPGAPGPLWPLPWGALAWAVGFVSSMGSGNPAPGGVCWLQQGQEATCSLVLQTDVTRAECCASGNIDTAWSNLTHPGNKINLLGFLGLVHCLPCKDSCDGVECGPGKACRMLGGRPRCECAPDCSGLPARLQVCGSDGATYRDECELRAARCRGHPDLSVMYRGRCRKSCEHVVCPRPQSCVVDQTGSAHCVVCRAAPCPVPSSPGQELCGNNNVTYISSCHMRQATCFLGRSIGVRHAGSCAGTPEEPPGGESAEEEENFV

[9] = target: Dickkopf-related protein 1 (Homo sapiens) (UniProt O94907); test: DKK1 binders on small-molecule microarrays, primary screen, biochemical, small-molecule microarray, 635 nm fluorescence scan (AID 1106); settings: DKK1 binding, higher = more signal;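 further: score merges emission near 667 nm with signal to noise over three replicate slides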
Dickkopf-related protein 1 (Homo sapiens), sequence (O94907 whole entry, looked up): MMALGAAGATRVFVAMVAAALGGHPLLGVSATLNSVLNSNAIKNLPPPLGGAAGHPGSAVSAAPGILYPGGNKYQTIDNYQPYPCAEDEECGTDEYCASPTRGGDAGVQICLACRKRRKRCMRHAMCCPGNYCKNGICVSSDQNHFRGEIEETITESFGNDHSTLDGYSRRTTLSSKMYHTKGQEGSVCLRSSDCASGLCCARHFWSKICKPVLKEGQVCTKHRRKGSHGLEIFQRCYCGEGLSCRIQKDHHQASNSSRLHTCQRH

[10] = system: Inhibin beta A chain (activin A); test: INHBA (activin A) binders on microarrays, primary screen, biochemical, small-molecule microarray, 635 nm fluorescence scan (AID 1107); settings: small-molecule microarray binding, higher = more signal;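 further: mouse activin A protein probed at 4.33 µg/mL on printed slides; score merges bound-protein fluorescence near 667 nm with spot signal-to-noise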

SMILES | composite z-score [1] | composite z-score [2] | composite z-score [3] | z-score [4] | composite z-score [5] | composite z-score [6] | composite z-score [7] | composite z-score [8] | composite z-score [9] | composite z-score [10]
CN(C)C(=O)[C@@]1(CCS(=O)(=O)c2ccccc2)N=C(c2ccc(OCCCO)cc2)O[C@H]1c1ccccc1CN=[N+]=[N-] | 1.02 | 0.182 | 0.286 | -0.863 (inactive) | 1.41 | 1.36 | 0.27 | 0.922 | 0.52 | 0.69
COCCOC(=O)N1C(=O)[C@@]2(c3ccccc31)[C@H](c1ccccc1OCCO)N1[C@H](c3ccccc3)[C@H](c3ccccc3)OC(=O)[C@H]1[C@@H]2C(=O)N1CCc2cc(OC)c(OC)cc2C1 | 1.1 | 0.153 | 0.49 | -1.42 (inactive) | 0.658 | 1.28 | 0.261 | 0.788 | 0.424 | 0.41
Cc1ccc(S[C@]2(C(=O)NCC(C)C)CC(=O)N(C3CCCCC3)[C@@H]2c2ccc(CO)cc2I)cc1 | 0.42 | 0.0006 | 0.421 | -1.4 (inactive) | 0.231 | 0.296 | 0.21 | 0.468 | -0.147 | 0.83
O=C1C[C@@](C(=O)O)(c2ccc([N+](=O)[O-])cc2)[C@@H](c2ccc(CO)cc2)N1CC12CC3CC(CC(C3)C1)C2 | 1.23 | 0.28 | 0.771 | 0.66 (inactive) | 1.18 | 0.386 | 0.259 | 0.554 | -0.148 | 0.532
COCCCNC(=O)[C@@]1(C)c2ccccc2C(=O)N(c2ccc(C)cn2)[C@H]1c1ccc(CO)cc1 | 0.963 | -0.748 | -0.75 | 0.532 (inactive) | -1.15 | -0.799 | -0.626 | -0.551 | -0.813 | 0.534
Cc1cc(C)c(C(O)C2C=CC3C(=O)N(c4ccccc4)C(=O)C3N2Nc2ccccc2)c(C)c1 (stereo not given) | 1.52 | 1.17 | 0.849 | -0.62 (inactive) | 0.964 | 1.2 | 0.403 | 0.939 | -0.167 | 0.242
C=CCC(OC(C)=O)[C@@H]1[C@@H](N(Cc2ccc(-c3ccccc3)cc2)C(=O)Cc2ccc(OC)cc2)c2cc(OCCCO)ccc2N1C(=O)c1ccc(-c2ccccc2)cc1 (stereo not given in full) | -0.0063 | 0.073 | 0.31 | -0.757 (inactive) | -0.0097 | -0.15 | -0.332 | -0.0062 | -0.18 | 1.22
C=CCC(OC(C)=O)[C@@H]1[C@@H](N(Cc2cccc3ccccc23)C(=O)c2ccc(C)cc2)c2cc(OCCCO)ccc2N1C(=O)c1ccc2ccccc2c1 (stereo not given in full) | -0.269 | -0.259 | 0.281 | -1.86 (inactive) | 0.11 | 0.0882 | 0.286 | 0.421 | 0.181 | 1.08
CN1C(=O)C2C=CC(C(O)COCc3ccccc3)N(Nc3ccccc3)C2C1=O (stereo not given) | 0.867 | -0.109 | 0.285 | 1.43 (inactive) | 0.558 | 0.453 | 0.132 | 1.06 | 0.0378 | 1.18
C=CCOC(=O)[C@H]1[C@@H]2C(=O)O[C@@H](c3ccccc3)[C@@H](c3ccccc3)N2[C@@H](c2ccc(OCCOC(=O)[C@H]3C[C@H]4C(=O)N[C@@H](CCCCN(C)C)C(=O)N4[C@H]3c3ccc(O)cc3)cc2)[C@]12C(=O)Nc1ccccc12 | 0.436 | 0.638 | 0.4 | -0.226 (inactive) | 1 | 0.957 | 0.606 | 1.4 | 0.805 | 1.04
COc1ccc(C(=O)Nc2ccc3c(c2)[C@]2(O[C@@H](CCO)[C@H]([Si](C)(C)c4ccc(OC)cc4)[C@H]2C)C(=O)N3Cc2ccccc2)cc1 | 0.663 | -0.0183 | -0.0221 | -3.4 (inactive) | 0.572 | 0.3 | 0.349 | 0.393 | 0.359 | 1.11
CN(C)CCCCCCNC(=O)[C@@H]1C[C@@H]2C(=O)NCC(=O)N2[C@@H]1c1ccc(O)cc1 | 1.25 | -0.0528 | -0.29 | -0.326 (inactive) | 1.4 | 1.36 | 0.59 | 1.46 | 1.19 | 0.678
COc1cc(C(O)C2C=CC3C(=O)NC(=O)C3N2Nc2ccc(Cl)cc2Cl)cc(OC)c1OC (stereo not given) | 1.18 | 0.88 | 1.12 | 0.734 (inactive) | 0.746 | 0.189 | -0.0874 | 1.28 | -0.675 | 1.11
COC(=O)[C@]1(Cc2ccccc2CN=[N+]=[N-])N=C(c2ccc(OCCCO)cc2)O[C@@H]1c1ccccc1 | 1.15 | -0.0032 | 0.987 | -2.04 (inactive) | -1.34 | -1.08 | -1.46 | -0.869 | -1 | 0.53
CO[C@H]1O[C@H](CO)[C@@H](OC(=O)Nc2cccc(F)c2)[C@H](OC(=O)Nc2ccc3c(c2)OCO3)[C@H]1OC(=O)Nc1ccc2c(c1)OCO2 | 0.932 | 0.0673 | 0.307 | -0.197 (inactive) | 0.693 | 0.26 | 0.199 | 0.55 | 0.177 | 0.674
Cc1ccc(F)cc1S(=O)(=O)N[C@@H]1CCN(C(=O)c2ccc(OC(C)C)cc2)C1 | 0.416 | -0.274 | -0.734 | -0.0035 (inactive) | 0.969 | 1 | 0.5 | 1.34 | 0.463 | 0.0062
O=C1OCC=C[C@H]2OC34C=CCN(CCN5CCOCC5)C(=O)[C@H]3N(CCCCCO)C(=O)[C@@H]4[C@@H]12 (stereo not given in full) | 1.35 | -0.284 | -0.227 | 0.636 (inactive) | -0.736 | -0.0692 | -0.411 | -0.412 | -0.24 | 0.77
CCC[C@@H]1C[C@@]1(CCC)[C@@H](NC(=O)c1ccco1)c1ccc(Cl)cc1 | -0.585 | -0.0347 | 0.762 | -3.52 (inactive) | 0.14 | -2.1 | -0.414 | -0.722 | -0.366 | 0.447
[N-]=[N+]=NCc1ccccc1C[C@]1(C(=O)NCCN2CCOCC2)COC(c2ccc(OCCCO)cc2)=N1 | 1.49 | 0.297 | 0.853 | -0.995 (inactive) | 0.396 | 0.966 | -0.553 | 0.101 | -0.36 | 0.978
C=C(/C(=C/C[C@@H](OC(C)=O)c1ccccc1OCCO)c1cnc2ccccc2c1)C(C)C | 0.85 | -0.0495 | 0.168 | -0.333 (inactive) | 1.22 | 0.312 | 0.038 | 1.15 | 0.331 | 1.7
[N-]=[N+]=NCc1ccccc1[C@H]1OC(c2ccc(OCCCO)cc2)=N[C@@]1(Cc1ccccc1N=[N+]=[N-])C(=O)NCCN1CCOCC1 | 0.879 | 0.901 | 1.15 | -0.44 (inactive) | 1.26 | 1.3 | 0.558 | 1.32 | 0.136 | 0.511
O=C1c2ccccc2C(=O)C2CC([C@H]3Oc4ccccc4S(=O)(=O)N4CCC[C@@H]34)=CCC12 (stereo not given in full) | -0.41 | -0.158 | -0.119 | -0.279 (inactive) | 0.0804 | 0.301 | 0.153 | -0.26 | 0.187 | 0.771
CC[C@@H]1[C@@H]2C3C(=O)N(CC)C(=O)C3CC(=O)[C@@H]2[C@H](c2ccc(C)cc2)N1S(=O)(=O)c1ccc(C)cc1 (stereo not given in full) | 0.426 | 0.384 | 0.246 | -1.52 (inactive) | 0.859 | 1.31 | 0.174 | 0.748 | 0.238 | 0.241
COc1ccc([Si](C)(C)[C@@H]2[C@@H](CC(=O)N(CCO)Cc3ccccc3)O[C@]3(C(=O)N(Cc4ccc(N5CCOC5=O)cc4)c4ccccc43)[C@H]2C)cc1 | 0.851 | 0.232 | 0.0947 | 0.24 (inactive) | 0.472 | 0.218 | 0.467 | 1.09 | 0.71 | 0.529
O=C1C2C=CC(C(O)c3ccccn3)N(Nc3ccccc3)C2C(=O)N1c1ccccc1 (stereo not given) | 0.687 | 0.264 | 0.5 | 0.383 (inactive) | -0.191 | -0.326 | -0.441 | -0.656 | -0.341 | 0.826
COc1ccc([Si](C)(C)[C@H]2[C@H](CCO)O[C@@]3(C(=O)N(Cc4cccc(N5CCOC5=O)c4)c4ccccc43)[C@@H]2C)cc1 | 1.17 | -0.165 | -0.339 | -0.91 (inactive) | 0.997 | 0.808 | 0.0733 | 0.493 | 0.581 | -0.419
Cc1ccc(S[C@]2(C(=O)NCCN3CCOCC3)CC(=O)N(C3Cc4ccccc4C3)[C@@H]2c2ccc(CO)cc2)cc1 | 1.48 | 0.0662 | 0.64 | -0.0221 (inactive) | -0.644 | -1.2 | -1 | -0.804 | -0.866 | 0.345
C=C(/C(=C/C[C@@H](OC(=O)c1ccncc1)c1ccccc1OCCO)c1cnc2ccccc2c1)C(C)C | 0.25 | 0.0171 | -0.21 | -2.43 (inactive) | 1.55 | 1.29 | 1.23 | 1.61 | 0.413 | 1.77
